Values without a mark were called inactive. Records with an inconclusive call do not appear. A call without a number means that no potency is given here. Active and inactive are the calls of the source. Unless noted, the call rests on the fitted dose curve; in most records, active means well fitted curve in the direction sought with a large enough effect in the repeat runs; inconclusive means weak or mixed curves; inactive means no such curve, though single readings can be large; an effect the other way counts as inactive or inconclusive.
Legend:
[1] = A CellTox Green Cytotoxicity Assay to monitor cytotoxicity in HepG2 cells - 32 hour (AID 1224883); further: nearly all actives have a fitted effect of over 50% in size
In short: (§1)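 Measurements at 0, 8, 16, 24, 32 and 40 h of treatment captured CellTox Green fluorescence in HepG2 cells that had been co-plated with reagent and preincubated 5 h at 37 C/5% CO2.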

[2] = A CellTox Green Cytotoxicity Assay to monitor cytotoxicity in HEK293 cells - 8 hour (AID 1224884); further: nearly all actives have a fitted effect of over 35% in size
In short: (§2)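 Tox21 screen in HEK293: membrane-impermeant cyanine dye fluoresces on binding dead-cell DNA; compound pinned 5 h post-seeding, plates held at 37 C, signal read repeatedly through 40 h.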

[3] = qHTS RealTime-Glo MT Cell Viability Assay in HepG2 cells - 16 hour (AID 1224885); further: nearly all actives have a fitted effect of over 50% in size
In short: (§3)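 Luminescence read-out: viable HepG2 cells reduce a prosubstrate to a NanoLuc substrate, giving a signal proportional to live cell number. Reads taken at 0, 8, 16, 24, 32 and 40 h of compound exposure at 37 C.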

[4] = qHTS RealTime-Glo MT Cell Viability Assay in HEK293 cells - 24 hour (AID 1224886); further: nearly all actives have a fitted effect of over 50% in size; further: potency means the concentration at half of the fitted maximal effect; on activity change, negative = cytotoxicity: top concentration of the series differs between compounds
In short: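 Nonlytic real-time viability readout: viable cells convert prosubstrate to NanoLuc substrate, giving luminescence proportional to live cell number. HEK293, 600 cells/well, compound added after 5 h, continuous culture at 37 C.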

[5] = qHTS RealTime-Glo MT Cell Viability Assay in HEK293 cells - 8 hour (AID 1224887); further: nearly all actives have a fitted effect of over 50% in size; further: potency means the concentration at half of the fitted maximal effect; on activity change, negative = cytotoxicity: top concentration of the series differs between compounds
In short: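 HEK293 + NanoLuc + prosubstrate, 600 cells/well; 5 h, 37 C/5% CO2; compound 23 nL in DMSO by pintool; 37 C; luminescence read at 0, 8, 16, 24, 32 and 40 h time points.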

[6] = A CellTox Green Cytotoxicity Assay to monitor cytotoxicity in HEK293 cells - 16 hour (AID 1224888); further: nearly all actives have a fitted effect of over 35% in size
In short: as §2

[7] = qHTS RealTime-Glo MT Cell Viability Assay in HepG2 cells - 0 hour (AID 1224889); further: nearly all actives have a fitted effect of over 50% in size
In short: as §3

[8] = A CellTox Green Cytotoxicity Assay to monitor cytotoxicity in HepG2 cells - 8 hour (AID 1224890); further: nearly all actives have a fitted effect of over 45% in size
In short: as §1

[9] = qHTS assay to identify small molecule antagonists of the estrogen receptor alpha (ER-alpha) signaling pathway using the BG1 cell line in the presence of 0.1 nM 17-beta-estradiol - cell viability counter screen (AID 1259241); further: nearly all actives have a fitted effect of over 40% in size
In short: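 VM7Luc4E2 cells (endogenous full-length ER-alpha, 4xERE-luciferase), cultured 5 days in charcoal-stripped serum, exposed to compounds with 0.1 nM 17beta-estradiol (final) for 22 hr at 37C. Viability read in same wells as live-cell protease fluorescence after 30 min.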

[10] = qHTS assay to identify small molecule antagonists of the androgen receptor (AR) signaling pathway using the MDA cell line in the presence of 0.5 nM R1881 - cell viability counter screen (AID 1259242); further: nearly all actives have a fitted effect of over 45% in size
In short: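 Concentration-response screen of compounds for toxicity in MDA-kb2 reporter cells: 16 hr at 37C with 0.5 nM R1881, endpoint live-cell protease fluorescence measured in the reporter wells.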

[11] = qHTS assay to identify small molecule HDAC inhibitors (AID 1259364);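 further: wild-type HCT-116 cells with endogenous class I/II HDAC activity; top concentration of the series differs between compounds; nearly all actives have a fitted effect of over 45% in size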
In short: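 Screening used wild-type human colon HCT-116 cells incubated overnight, dosed with compounds for 2 hours, and assayed with a homogeneous luminogenic HDAC I/II reagent for 30 minutes at room temperature.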

[12] = qHTS assay to identify small molecule HDAC inhibitors - cell viability counter screen (AID 1259365)
In short: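 Wild-type HCT-116 cells, 1,500/well, cultured overnight, then compound-treated 2 h at 37 C. Viability measured as ATP luminescence with CellTiter-Glo after 30 min at room temperature.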

[13] = qHTS assay to identify small molecule agonists of the sonic hedgehog signaling (Shh) pathway - cell viability counter screen (AID 1259366); further: nearly all actives have a fitted effect of over 50% in size
In short: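 NIH/3T3-derived Gli1-Luc reporter cells, 2,000 per well, received compound after 4 h and were treated about 23 h at 37C. Viability measured in the same wells by CellTiter-Fluor fluorescence after 1 h.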

[14] = qHTS assay to identify small molecule antagonists of the sonic hedgehog signaling (Shh) pathway (AID 1259369; calls by dose curve; further: nearly all actives have a fitted effect of over 45% in size)
In short: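 NIH/3T3 stable Gli1-Luc clone, 2,000 cells/well, 4hr settle; cpd + conditioned medium 24hr; Luc reagent 30min RT; luminescence.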

[15] = target: Estrogen receptor beta (Homo sapiens) (UniProt Q92731); assay: qHTS assay to identify small molecule agonists of the estrogen receptor beta (ER-beta) signaling pathway (AID 1259377; active means well fitted activation curve with a large enough effect in the signal ratio in the repeat runs, not every such curve was filed as active; the % refers to the signal ratio)
In short: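 ER-beta-UAS-bla HEK293T cells in medium with 2% charcoal-stripped FBS were exposed to compounds for 16 h at 37C. Beta-lactamase reporter activity was read as fluorescence after 2 h with LiveBLAzer B/G FRET substrate at room temperature.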

[16] = qHTS assay to identify small molecule antagonists of the sonic hedgehog signaling (Shh) pathway - cell viability counter screen (AID 1259367); further: nearly all actives have a fitted effect of over 55% in size
In short: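 Cytotoxicity was assessed in parallel with Shh reporter activity by measuring live-cell protease fluorescence (CellTiter-Fluor) in NIH/3T3 cells stably carrying Gli1-Luc, treated with compound under conditioned medium stimulation for 23 hr plus 1 hr reagent incubation.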

[17] = qHTS assay to identify small molecule agonists of the sonic hedgehog signaling (Shh) pathway (AID 1259368; calls by dose curve;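 further: NIH/3T3-derived 3T3Gli1-Luc cells carrying a stable Gli1-driven firefly luciferase reporter; series mostly up to about 92 µM; nearly all actives have a fitted effect of over 15% in size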)
In short: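 Hedgehog pathway agonism scored by increased firefly luciferase luminescence in 3T3Gli1-Luc cells treated 24 hr at 37 C; detection used a 30 min room-temperature reagent incubation.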

[18] = qHTS assay to identify small molecule phospholipidosis (PLD) inducers (AID 1259344; active means well fitted curve in the direction sought with a large enough effect; an effect the other way counts as inactive or inconclusive)
In short: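 Cells (HepG2, 900 per well) attach for 4 h, receive LipidTOX Red and compound together, incubate 24 h at 37 C, are fixed 30 min with paraformaldehyde/Hoechst, then imaged at one site per well.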

[19] = target: Androgen receptor (Homo sapiens) (UniProt P10275); assay: qHTS assay to identify small molecule antagonists of the androgen receptor (AR) signaling pathway using the MDA cell line in the presence of 0.5 nM R1881 (AID 1259243); further: nearly all actives have a fitted effect of over 50% in size
In short: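 With R1881 held at 0.5 nM (final), compound effects on MMTV-luciferase expression in MDA-kb2 cells were scored by luminescence after a 16 hr, 37C incubation.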

Chain of Estrogen receptor beta (Homo sapiens) (Q92731 whole entry, looked up): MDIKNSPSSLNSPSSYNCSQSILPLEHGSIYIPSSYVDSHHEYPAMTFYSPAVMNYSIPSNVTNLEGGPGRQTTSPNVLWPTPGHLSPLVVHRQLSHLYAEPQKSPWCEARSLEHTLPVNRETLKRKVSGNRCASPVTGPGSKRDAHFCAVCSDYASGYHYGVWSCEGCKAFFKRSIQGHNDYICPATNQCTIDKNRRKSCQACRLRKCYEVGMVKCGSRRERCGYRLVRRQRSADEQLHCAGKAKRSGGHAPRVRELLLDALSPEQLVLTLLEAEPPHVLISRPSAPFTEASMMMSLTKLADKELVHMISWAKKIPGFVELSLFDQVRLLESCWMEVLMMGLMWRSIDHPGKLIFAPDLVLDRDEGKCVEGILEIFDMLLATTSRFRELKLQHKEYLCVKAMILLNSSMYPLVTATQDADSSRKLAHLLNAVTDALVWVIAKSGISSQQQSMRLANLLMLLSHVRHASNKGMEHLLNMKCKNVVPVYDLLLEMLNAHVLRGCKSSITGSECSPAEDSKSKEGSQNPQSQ
Chain of Androgen receptor (Homo sapiens) (P10275 whole entry, looked up): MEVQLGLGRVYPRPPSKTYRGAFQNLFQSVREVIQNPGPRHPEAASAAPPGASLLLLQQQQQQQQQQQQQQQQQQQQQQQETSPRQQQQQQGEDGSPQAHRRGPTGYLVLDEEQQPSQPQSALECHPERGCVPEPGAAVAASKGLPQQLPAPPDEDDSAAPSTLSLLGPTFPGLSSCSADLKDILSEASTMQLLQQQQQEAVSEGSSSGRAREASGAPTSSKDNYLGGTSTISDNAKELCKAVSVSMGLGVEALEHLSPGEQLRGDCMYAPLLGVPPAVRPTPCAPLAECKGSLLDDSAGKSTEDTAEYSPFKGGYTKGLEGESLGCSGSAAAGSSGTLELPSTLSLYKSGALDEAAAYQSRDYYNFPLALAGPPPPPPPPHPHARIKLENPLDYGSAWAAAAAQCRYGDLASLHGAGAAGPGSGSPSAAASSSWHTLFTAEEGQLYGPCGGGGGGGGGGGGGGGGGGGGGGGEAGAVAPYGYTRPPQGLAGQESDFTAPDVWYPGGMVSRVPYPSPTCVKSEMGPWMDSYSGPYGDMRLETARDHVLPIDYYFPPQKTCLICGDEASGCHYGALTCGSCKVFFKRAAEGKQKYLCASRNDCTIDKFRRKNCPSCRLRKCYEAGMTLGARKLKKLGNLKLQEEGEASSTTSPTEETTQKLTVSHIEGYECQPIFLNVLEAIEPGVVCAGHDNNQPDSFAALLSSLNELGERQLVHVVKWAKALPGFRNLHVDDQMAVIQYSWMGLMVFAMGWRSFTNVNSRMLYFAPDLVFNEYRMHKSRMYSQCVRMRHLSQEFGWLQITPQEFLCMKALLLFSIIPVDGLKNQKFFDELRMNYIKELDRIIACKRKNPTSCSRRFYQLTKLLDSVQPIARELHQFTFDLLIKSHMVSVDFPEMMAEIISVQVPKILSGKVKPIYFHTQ

SMILES: C=C(C)C(=O)OCC(C)(C)COC(=O)C(=C)C
- Potency [1]: inactive
- Potency [2]: inactive
- outcome [3]: inactive
- Potency [4]: inactive
- Potency [5]: inactive
- outcome [6]: inactive
- Potency [7]: inactive
- outcome [8]: inactive
- Potency [9]: inactive
- outcome [10]: inactive
- Potency [11]: inactive
- outcome [12]: inactive
- Potency [13]: inactive
- Potency [14]: inactive
- Potency [15]: inactive

SMILES: CCOc1cc(NC(C)=O)ccc1C(=O)OC
- Potency [1]: inactive
- Potency [2]: inactive
- outcome [3]: inactive
- Potency [4]: inactive
- Potency [5]: inactive
- outcome [6]: inactive
- Potency [7]: inactive
- outcome [8]: inactive
- Potency [9]: inactive
- outcome [10]: inactive
- Potency [11]: inactive
- outcome [12]: inactive
- Potency [13]: inactive
- Potency [14]: inactive

SMILES: CCOCCOCCOCC
- Potency [1]: inactive
- Potency [2]: inactive
- outcome [3]: inactive
- Potency [4]: inactive
- Potency [5]: inactive
- outcome [6]: inactive
- Potency [7]: inactive
- outcome [8]: inactive
- Potency [9]: inactive
- outcome [10]: inactive
- Potency [11]: inactive
- outcome [12]: inactive
- Potency [13]: inactive
- Potency [16]: inactive
- outcome [17]: inactive
- Potency [14]: inactive
- Potency [15]: inactive

SMILES: COc1ccc(C2CNC(=O)C2)cc1OC1CCCC1 (stereo not drawn)
- Potency [1]: inactive
- Potency [2]: inactive
- outcome [3]: inactive
- Potency [4]: inactive
- Potency [5]: inactive
- outcome [6]: inactive
- Potency [7]: inactive
- outcome [8]: inactive
- Potency [9]: inactive
- outcome [10]: inactive
- outcome [18]: inactive
- Potency [11]: inactive
- outcome [12]: inactive
- Potency [13]: inactive
- Potency [16]: inactive
- outcome [17]: inactive
- Potency [15]: inactive

SMILES: N[C@@H](COP(=O)(O)O)C(=O)O
- cytotoxicity increase [1]: -0.733% [at 15.8 µM]
- cytotoxicity increase [2]: -2.54% [at 15.8 µM]
- activity change, negative = cytotoxic [3]: 1.13% [at 15.8 µM]
- activity change, negative = cytotoxicity [4]: 1.75% [at 15.8 µM]
- activity change, negative = cytotoxicity [5]: 10.1% [at 15.8 µM]
- activity change [6]: -5.61% [at 15.8 µM]
- activity change, negative = cytotoxicity [7]: -1.1% [at 15.8 µM]
- cytotoxicity increase [8]: 3.11% [at 15.8 µM]
- activity change, negative = cytotoxicity [9]: 0.527% [at 19 µM]
- viability change, negative = cytotoxic [10]: 4.56% [at 19 µM]
- activity change, negative = inhibition [11]: -0.0158% [at 19 µM]
- activity change, negative = cytotoxicity [12]: 0.384% [at 19 µM]
- viability change, negative = cytotoxic [13]: -4.16% [at 19 µM]
- viability change, negative = cytotoxic [16]: 5.61% [at 19 µM]
- activity change, negative = inhibition [14]: 28.3% [at 19 µM]
- activation [15]: 0.272% [at 19 µM]

SMILES: CN=C(NC#N)Nc1ccc(C2=NNC(=O)CC2C)cc1 (stereo not drawn)
- Potency [1]: inactive
- Potency [2]: inactive
- outcome [3]: inactive
- Potency [4]: inactive
- Potency [5]: inactive
- outcome [6]: inactive
- Potency [7]: inactive
- outcome [8]: inactive
- Potency [9]: inactive
- outcome [10]: inactive
- Potency [11]: inactive
- outcome [12]: inactive
- Potency [13]: inactive
- Potency [16]: inactive
- outcome [17]: inactive
- Potency [14]: inactive

SMILES: CC(=O)N[C@@H](CCC(=O)O)C(=O)O
- Potency [1]: inactive
- Potency [2]: inactive
- outcome [3]: inactive
- Potency [4]: inactive
- Potency [5]: inactive
- outcome [6]: inactive
- Potency [7]: inactive
- outcome [8]: inactive
- Potency [9]: inactive
- outcome [10]: inactive
- Potency [11]: inactive
- outcome [12]: inactive
- Potency [13]: inactive
- Potency [16]: inactive
- outcome [17]: inactive
- Potency [14]: inactive
- Potency [15]: inactive

SMILES: CCC(C=O)CC
- Potency [1]: inactive
- Potency [2]: inactive
- outcome [3]: inactive
- Potency [4]: inactive
- Potency [5]: inactive
- outcome [6]: inactive
- Potency [7]: inactive
- outcome [8]: inactive
- Potency [9]: inactive
- outcome [10]: inactive
- Potency [11]: inactive
- outcome [12]: inactive
- Potency [16]: inactive
- Potency [14]: inactive
- Potency [15]: inactive

SMILES: NS(=O)(=O)c1cc2c(cc1Cl)CN(C1CCCCC1)C2=O
- Potency [1]: inactive
- Potency [2]: inactive
- outcome [3]: inactive
- Potency [4]: 9.52 µM (active)
- Potency [5]: 9.52 µM (active)
- outcome [6]: inactive
- Potency [7]: inactive
- outcome [8]: inactive
- Potency [9]: inactive
- Potency [19]: inactive
- Potency [11]: inactive
- outcome [12]: inactive
- Potency [13]: inactive
- Potency [16]: inactive
- outcome [17]: inactive
- Potency [15]: inactive

Reference: PubChem BioAssay (Tox21)
